37 sequences from PubChem BioAssay AID1159506 (National Center for Advancing Translational Sciences (NCATS), 2015) can be followed below.

The full ranking holds about 59,000 sequences; the median of the read-out is about -0.00055, and the lowest 2% start at about -2. Shown is part of a subset that was picked to be rich in the lowest values.

The assay in a line: Identification of proteins required for the processing of the EWS-FLI1 nascent transcript.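 Further: robust z of luciferase light less the median z of siRNAs with the same seed.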 The conditions noted are these: TC32 Ewing sarcoma NR0B1-luc vs CMV-luc (EWS-FLI1 target promoter against control promoter), 48 h; screened at 20 nM (by protocol). A digest of the protocol:
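TC32 Ewing sarcoma cells carrying NR0B1-promoter or CMV-promoter luciferase reporters were reverse-transfected with single siRNAs at 20 nM, three per gene genome-wide. Luminescence was read after 48 h and normalized to non-targeting controls.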
For the sequence UUACUGUGCUGUCUAGACC against TMEM79, the seed-corrected z-score is 1.12.

In turn, UUGUAGAUGCUGAAUGUCC against DNAAF1 showed a seed-corrected z-score of 0.337.

On to UCUUAUGUUGGUGUUGUUC against SMOC1, for which the seed-corrected z-score came to 0.0653.

AUACUGCCGAUAUAUCAGC against AP4S1 showed a seed-corrected z-score of -0.442.

Take UUGUAUUCCCUUGUGGUCC against KHDRBS1: the seed-corrected z-score was -2.93.

Take AAUGCAACCACAGCUAUCC against THNSL1: the seed-corrected z-score was 0.294.

AACUGGGACUUGUUUUACC against FAM83F: the seed-corrected z-score was 0.219.

In turn, ACAGGGUUAAAAUUGUCCG against M6PR gave a seed-corrected z-score of -0.318.

Turning to UGUUGUACCACUGUCAGAG against PPM1G, the seed-corrected z-score stood at -0.406.

In the case of UCACGAAGGAGUCUAUUCC against PRTN3, the seed-corrected z-score was -3.15.

Regarding UAGCAUACUAUUGUCCUGC against MRPL42, the seed-corrected z-score was 0.102.

As to AAUGAGAUAAUGUUGGUCA against SNX29P1, the seed-corrected z-score is -1.77.

UCCAGUUCUUUCUUGGUCG against GTPBP6 had a seed-corrected z-score of 0.447.

Turning to UUGGGUGUCAGGAUCUCGU against MYH14, the seed-corrected z-score was -2.4.

Consider UUUGUGCAUGCUGUCGUUC against TNIP2, for which the seed-corrected z-score was -0.335.

On to UUUCGUAAUAUGCGGCCUC against ASPA, for which the seed-corrected z-score is -0.032.

For the sequence UUCAGCACCACGCAGUUGC against C12orf65, the seed-corrected z-score was 0.924.

In turn, AAGGGCAAAGGAGUGAGGC against LOC100289495 yielded a seed-corrected z-score of -0.199.

For the sequence UUUGGGAUCUAUCAAUUUG against HNRNPDL, the seed-corrected z-score is 0.695.

UGAUGUACAGCUGAGGACC against ELMO2: the seed-corrected z-score is -2.32.

Take UGCUUUUAGAAAGUCCAUG against HAUS1: the seed-corrected z-score is -0.637.

With UACGUUUGCUUUGCGCUCG against NR0B1, the seed-corrected z-score was -0.672.

Turning to UAUGCGCUUUGAGACUAGC against ZNF236, the seed-corrected z-score was found to be -0.344.

As for UUGUUGUCAAUGUUAAUCG against SNX29P1, the seed-corrected z-score worked out at -0.677.

Take UGUAGUAAUGUGAUUUUCC against CTBP2: the seed-corrected z-score was 1.22.

Consider AACAUCUCCAAUGAUAGGG against NR0B2, for which the seed-corrected z-score is -2.16.

With UUUAUGACCUCAUUAAGUC against LHCGR, the seed-corrected z-score was 0.284.

For UACUGUUCCACUAGCUUCG against SF3A1, the seed-corrected z-score is -1.91.

Regarding UUUACGAAGUUUUUGAUAG against EML1, the seed-corrected z-score is -0.287.

Regarding UUCGCAUUGCUUCUAACUC against UACA, the seed-corrected z-score was 0.538.

For the sequence UACCGAUUGUGAAUGAACC against NHS, the seed-corrected z-score was -17.

Turning to UGACUGUUCACGGAAUUCU against TGM3, the seed-corrected z-score was -0.755.

UCAUAUGGAACUCUAAAGC against PIK3CG registered a seed-corrected z-score of 0.358.

In the case of UUCUGAACCUUCGCAGUGC against PPP1R3B, the seed-corrected z-score is 0.0534.

In the case of UAGACUAGAAUGGUCACUC against DDIAS, the seed-corrected z-score was 0.728.

Consider UUCUUGAGAAGCAGGUUCU against STAT6, for which the seed-corrected z-score was -0.716.

Regarding AAGUGGAACCGAUACUUCC against SPDYE14P, the seed-corrected z-score came out at -0.205.
